According to PubChem BioAssay (Tox21):
Results filed as inconclusive are left out. Calls of active or inactive are those of the source. Unless noted, the call rests on the fitted dose curve; in most records, active means well fitted curve in the direction sought with a large enough effect in the repeat runs; inconclusive means weak or mixed curves; inactive means flat fitted curve, though single readings scatter.

Legend:
[1] = qHTS assay to test for compound auto fluorescence at 535 nm (green) in HEK293 cells (AID 720680)
[2] = qHTS assay to test for compound auto fluorescence at 460 nm (blue) in HEK293 cell free culture (AID 720681)
In short: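 Test compounds were pinned into cell-free culture medium (DMEM with 10% FBS) and fluorescence was read directly at Ex/Em 405/460 nm. Signals were expressed as fluorescence equivalents of triamterene, with DMSO vehicle as control.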

[3] = qHTS assay to test for compound auto fluorescence at 535 nm (green) in HEK293 cell free culture (AID 720682)
In short: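 Cell-free medium (DMEM, 10% FBS) receives compound or DMSO by pintool. Plate read directly at Ex 485/Em 535 nm. Signal converted to fluorescein equivalency.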

[4] = qHTS assay to test for compound auto fluorescence at 590 nm (red) in HEK293 cell free culture (AID 720683)
In short: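 Tox21 10K library compounds were pinned into cell-free DMEM with 10% FBS and fluorescence was read at excitation 540 nm. Activity is expressed as Rose Bengal sodium equivalency.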

[5] = qHTS assay to test for compound auto fluorescence at 590 nm (red) in HepG2 cell free culture (AID 720684)
In short: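 Measured in medium alone (MEM containing 10% FBS) following pintool addition of compound; emission at 590 nm with 540 nm excitation, referenced to Rose Bengal sodium.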

[6] = qHTS assay to test for compound auto fluorescence at 460 nm (blue) in HepG2 cell free culture (AID 720685)
In short: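 Compound (23 nL) or DMSO pinned into cell-free MEM with 10% FBS; blue fluorescence read at 405/460 nm excitation/emission, expressed as auto-fluorescence equivalency to triamterene.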

[7] = qHTS assay to test for compound auto fluorescence at 535 nm (green) in HepG2 cell free culture (AID 720686)
[8] = qHTS assay to test for compound auto fluorescence at 460 nm (blue) in HepG2 cells (AID 720687)
In short: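 Cells (2,000/well in MEM with 10% FBS) attached overnight at 37 C, then were exposed to compound or DMSO for 1 hr at 37 C, 5% CO2. Fluorescence read at Ex/Em 405/460 nm, expressed as triamterene-equivalent signal.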

[9] = molecular target: Glucocorticoid receptor (Homo sapiens) (UniProt P04150); experiment: qHTS assay to identify small molecule agonists of the glucocorticoid receptor (GR) signaling pathway (AID 720691; active means well fitted activation curve with a large enough effect in the signal ratio in the repeat runs, not every such curve was filed as active; the % refers to the signal ratio); settings: GR-bla HeLa, beta-lactamase reporter ratio, 18 h; activation: at 62.4 µM (top of the series)
In short: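 Agonist mode in a HeLa line carrying a GRE-controlled beta-lactamase reporter. Compounds act for 18 h at 37 C before a 2 h room-temperature FRET substrate step and fluorescence reading.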

Measured: Potency

Sequence of Glucocorticoid receptor (Homo sapiens) (P04150 whole entry, looked up): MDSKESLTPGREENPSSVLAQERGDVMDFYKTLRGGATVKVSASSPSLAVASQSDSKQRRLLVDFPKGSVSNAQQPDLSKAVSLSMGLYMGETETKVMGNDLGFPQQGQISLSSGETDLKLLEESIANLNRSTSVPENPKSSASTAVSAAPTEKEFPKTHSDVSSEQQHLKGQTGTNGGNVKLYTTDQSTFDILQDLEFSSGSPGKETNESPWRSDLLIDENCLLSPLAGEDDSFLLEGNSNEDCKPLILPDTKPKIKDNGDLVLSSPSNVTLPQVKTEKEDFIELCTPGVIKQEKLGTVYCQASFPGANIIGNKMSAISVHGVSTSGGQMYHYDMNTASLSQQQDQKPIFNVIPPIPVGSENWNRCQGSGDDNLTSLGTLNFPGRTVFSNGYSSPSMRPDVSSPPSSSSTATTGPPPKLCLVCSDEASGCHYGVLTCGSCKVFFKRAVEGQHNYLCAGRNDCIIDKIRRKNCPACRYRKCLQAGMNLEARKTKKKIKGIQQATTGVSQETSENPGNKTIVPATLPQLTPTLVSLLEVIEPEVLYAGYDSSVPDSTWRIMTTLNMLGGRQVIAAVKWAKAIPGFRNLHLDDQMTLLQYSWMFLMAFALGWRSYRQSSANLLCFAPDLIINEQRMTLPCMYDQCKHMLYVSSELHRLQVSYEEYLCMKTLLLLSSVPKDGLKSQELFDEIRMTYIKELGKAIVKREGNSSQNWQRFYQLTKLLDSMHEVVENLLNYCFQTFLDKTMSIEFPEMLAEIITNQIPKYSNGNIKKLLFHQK

Cc1oc(-c2ccccc2)nc1CCOc1ccc(C[C@H](Nc2ccccc2C(=O)c2ccccc2)C(=O)O)cc1
not listed: [9]
inactive: all other assays above

Clc1ccccc1CN1CCc2sccc2C1
not listed: [9]
inactive: all other assays above

C=CC(=O)OCCC#N
inactive: all assays above

O=C(NO)c1ccccc1
inactive: all assays above

c1cc(OCC2CO2)cc(OCC2CO2)c1 (stereo unspecified)
inactive: all assays above

COc1cc(C=C2CCC/C(=C\c3ccc(O)c(OC)c3)C2=O)ccc1O
not listed: [9]
inactive: all other assays above

NC(=O)c1ccccc1N
not listed: [9]
inactive: all other assays above

C[C@H]1O[C@@H](O[C@H]2[C@@H](O)C[C@H](O[C@H]3[C@@H](O)C[C@H](O[C@H]4CC[C@@]5(C)[C@H](CC[C@@H]6[C@@H]5C[C@@H](O)[C@]5(C)[C@@H](C7=CC(=O)OC7)CC[C@]65O)C4)O[C@@H]3C)O[C@@H]2C)C[C@H](O)[C@@H]1O
inactive: all assays above

CC=O
not listed: [9]
inactive: all other assays above

CCN1CCN(c2cc(-c3ccc(F)cc3)c3c(n2)CCCCCC3)CC1
inactive: all assays above

C[C@@H]1CC[C@H]2C(C)(C)[C@H]3C[C@@]12CC[C@@]3(C)O
not listed: [9]
inactive: all other assays above

O=Nc1ccc(NO)cc1
inactive: all assays above

NC1(c2ccc(-c3nc4ccn5c(=O)[nH]nc5c4cc3-c3ccccc3)cc2)CCC1
inactive: all assays above

c1ccc(Nc2cccc3ccccc23)cc1
inactive: all assays above

Cc1cc(Nc2ccc(O)cc2)ccc1N
not listed: [9]
inactive: all other assays above

C=C1C(C)(C)[C@@]2(Cl)C(Cl)[C@]1(Cl)C(Cl)(Cl)C2(Cl)Cl (stereo partly specified)
not listed: [9]
inactive: all other assays above

CCCCCCCC/C=C/CCCOC(C)=O
inactive: all assays above

CC(O)C#CC(C)O (stereo unspecified)
inactive: all assays above

CCOC(=O)N1CCC(=C2c3ccc(Cl)cc3CCc3cccnc32)CC1
inactive: all assays above

O=C1OC(=O)c2cccc3cccc1c23
inactive: all assays above

Cc1c(C(=O)O)cccc1[N+](=O)[O-]
inactive: all assays above
